Data: the supplement of paper PMC6555819

System: VDR:RXRa (NR concentration 270 nM, RXRa partner concentration 90 nM)
Assay: PBM binding z-score (relative to random genomic background probes); higher = stronger binding; sequences stand for … in GC…GCGATTGACAGCGTAGAATGAAGG
Procedure: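 Protein-binding microarray (Agilent 4x180K custom design, double-stranded 60-nt probes: 5' GC cap, 34-nt variable region, 24-nt constant primer region; full probe sequence given). Purified or IVT nuclear receptor:RXRα heterodimers (3:1 NR:RXRα, mostly 270:90 nM) or homodimers were incubated for 1 h in PBS with 2% milk and no ligand, then detected with Alexa488 antibodies. Fluorescence from o1-orientation probes (~5 replicates averaged) was converted to z-scores against 500 random hg19 background probes. Variable regions are seed direct-repeat (DR0–DR5) sites, all their single-nucleotide variants and half-site ablations.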

Sequence	PBM binding z-score
GCGGCTAGGTCAGGTTGGTCAGCTAACGGGTACG	0.482
CAAGCTAGGTCACAGAGGTCAAAGTCCGTGCGTA	8.14
TTACCAAGCTGAGCTGAGGTCGTTGATCCAACTC	0.877
CCGAGTAGGTTATGGGCCATTCAGGCAACGGTGA	-0.116
CAAACTAGGTCACGGTCAAAGTCGGTTTGTGCCA	3.33
TCTCGGAGGATACGAAAGGTCAGAGCTCGACATC	2.6
ATATGTAGGTTAGCTGGGGTGATTCAGACTAGGC	1.01
ATCTCTAGGTAAAGATTGTTCAGTGAATGCAAAT	0.327
GAAACAGGGTCAAGGCCAGAGTACGCGTATTGAT	4.6
TCTAGTTGGTCAAAGATCACACACTCGAAATGCG	1.29
AATACAGGGTCAGCGTAGGCCAGAGTACGCACAG	3.44
CCGACTGGGTCAAGGTTACCATAACGCACAGCCA	2.05
CTTGAAAGGTCGGTTGAGGTGAGTATACGGATAA	2.66
CGACCAAGGTCAGAGAGGTCAGTGAATGCCGAGT	7.47
AGAATTAGGTTAAGATCAGGGAAACAGAATACAT	0.418
GATACAGGGTCAGCTAGAGGCCTGAGTATGGAAA	2.2
TCATATAGGTTAATGCTAGGTGAAAGTCCGATCT	1.43
CCTGCTAGCTCAATGGTCAGCTAAAGCAGCTCGC	-0.686
ACTAGCAGGCCACGTTTGGGTCACTCAAACAAAG	0.312
CCTAGTTGGTCAGGAGGTAACACACCGGATATGA	0.461

Sequence	PBM binding z-score
TCTAGTTGGTCTCGGAGGTCACACACGACGGGTA	3.75
CCTACTGGGCCAAGGTGATTGATCAGTCAAAGCA	-0.746
CGAACTAGGTCAGGACAGGACAGTGAAGGATGAT	0.943
ATCGAACGGTCGAAGGTGAGTATACCCACCCGAA	-0.202
CGTCCAAGGTCAGCAGTTCAGTGAAAGCGACGTG	3.56
TCTTGTTGATCAATAGAGGTTAAGAAAGTGCGCT	1.69
CCTACTGGGCCATGCAGAGGTCATTGATCATATG	3.86
ATCTCCAGGTAAGACTCAGTTCAGTGAAGAACGC	1.05
ACTATTAGTTGTCTTAGGGCAACCGATACGACGC	-0.0128
CGTCCAAGGTGATAGGAGGTCAGTGAAGACAGAT	3.08
GCAGACAGGTGAAACGCAGGTAACTCCGGGTGGC	-0.595
CATACAGGGTCAGCTAGGCAAGAGTAGGGACGGC	2.53
CCTTACGGGTCACGAAGTTATAGCACGACGAGCG	3.91
ATCTCTAGCTAAAGTTCAGTGAAAGATCGATAGA	1.49
CCAGACAGGTGAGAAGGTACCTCAGCCTCGATTA	-0.437
GCATATAGGTAATACAAGGTGAAAGACCGATTGT	0.319
ACTAGTTGGTCAGCTGAGGTTACACACAATTCGG	1.59
GTACCAAGGTGAATAGGTCGTTGACGAGTAGGCG	0.987
ATACCAAGATGATCGTGAGGTCGTTGATACTAAC	1.78
TTACCAAGGTGAAAGCTCGTTGATGCACGCCTTG	-0.288
